About 83,000 compounds went through this panel and 20% of them were active in at least one assay; those are over-represented in the sample as a whole.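 Single-concentration screen, 48 h exposure, 96-well plates. Endpoint: percent growth. Below 10 = active.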 The source made the active and inactive calls.
system: OVCAR-8 ovarian; assay: NCI-60 one-dose screen, 48 h (100 = growth as untreated, 0 = no growth, -100 = all killed); conditions: 10 µM unless noted
Description: Growth inhibition of the OVCAR-8 human tumor cell line is measured as a screen for anti-cancer activity. Cells are grown in 96 well plates and exposed to the test compound for 48 hours. Compounds are tested at a single concentration, which is 10^-5 M for most compounds. The reported endpoint is percent growth (GI% or GIPRCNT), where numbers from 0 - 100% represent growth inhibition, and numbers from -100% - 0 represent cell death. For example, a value of 40 represents 60% growth inhibition. A value of 0 means no net growth occurred over the course of the experiment. A value of -40 indicates 40% of cells at the beginning of the experiment died by the end of the experiment. A value of -100 means all cells are dead at the end of the experiment.
NCI-60 Human Tumor Cell Lines Screen was performed using the standard one-dose NCI protocol, which is described in more detail at https://dtp.cancer.gov/discovery_development/nci-60/default.htm.
Compounds with GIPRCNT values below 10 were considered active. Activity score was based on GIPRCNT using the following formula: […]
Score is 0 for GIPRCNT values of 100 or above, 50 for GIPRCNT values of 0, and 100 for GIPRCNT values of -100.

**Q.** How did the growth turn out when `O=C1OC(=O)C2C1CC=CC2c1ccccc1` (stereo not given) was run?
**A.** 95.3% (inactive)

**Q.** Which growth does the source give for `O=S(=O)(NCCNc1nccc(-c2c(-c3ccc(F)c(O)c3)nc3occn23)n1)c1ccccc1` here?
**A.** 53.7% (inactive)

**Q.** How did the growth turn out when `COc1cc2nc(-c3ccc(C(F)(F)F)cc3)cc(OCCCN3CCC(O)CC3)c2cc1OC` was run?
**A.** 44.1% (inactive)

**Q.** How did the growth turn out when `CN1CCN(CC#CCNC(=O)[C@]23CCC(C)(C)C[C@H]2C2=CC[C@@H]4[C@@]5(C)Cc6c([nH]c7ccccc67)C(C)(C)[C@@H]5CC[C@@]4(C)[C@]2(C)CC3)CC1` was run?
**A.** 77% (inactive)

**Q.** `C=C(C)[C@@H]1CC[C@]2(C(=O)NCCCN(CCC#N)CCC#N)CC[C@]3(C)[C@H](CC[C@@H]4[C@@]5(C)CCC(=O)C(C)(C)[C@@H]5CC[C@]43C)[C@@H]12` was tested. Which growth did it give?
**A.** 97.9% (inactive)

**Q.** `CCCCCN1C=C/C(=C\C(=O)N(C)c2ccc(Br)cc2)c2ccccc21` was tested. Which growth did it give?
**A.** 89.4% (inactive)

**Q.** For `C=C1C(=O)O[C@H]2[C@H]1CC/C(CNC(=O)/C=C/c1ccccc1F)=C\CC[C@@]1(C)O[C@@H]21`, which growth is on record?
**A.** 4.58% (active)

**Q.** `O=C(Nc1cccc(Cl)c1)Oc1c(Br)c(Br)c(Br)c(Br)c1Br` was tested. Which growth did it give?
**A.** 88.9% (inactive)

**Q.** Which growth does the source give for `Clc1cc(Cl)cc(N2N=C(c3cccc(Nc4ccncc4)c3)CC2c2ccc(Br)cc2)c1` (stereo not given) here?
**A.** -13.7% (active)

**Q.** For `CC(=O)N1N=C(c2cccc(Nc3ccncc3)c2)CC1c1ccccc1` (stereo not given), which growth is on record?
**A.** 88.9% (inactive)

**Q.** With `O=C1c2ccccc2-c2c1c1c(NCCCO)nc3ccccc3c1n2Cc1ccccc1` as the molecule, how does the growth read?
**A.** 25.9% (inactive)

**Q.** With `COc1ccc(C(=O)/C=C/c2ccc(OCc3ccccc3)c(OC)c2)cc1OC` as the molecule, how does the growth read?
**A.** 17.4% (inactive)

**Q.** `Nc1cc(N)c2cccnc2c1O` was tested. Which growth did it give?
**A.** 68.6% (inactive)

**Q.** `Cc1cccc(C)c1-c1cc(Cc2ccc(Cl)cc2)c(=O)[nH]n1` was tested. Which growth did it give?
**A.** 97.1% (inactive)

**Q.** `O=C1CCC(NC(=S)Nc2ccccc2)N1` (stereo not given) was tested. Which growth did it give?
**A.** 107% (inactive)

**Q.** Which growth does the source give for `CCc1c(Nc2ccc(C)cc2)nc(N)[nH]c1=O` here?
**A.** 102% (inactive)

**Q.** Which growth does the source give for `CCc1c(Nc2ccc(C)cc2)[nH]c(N)nc1=S` here?
**A.** 101% (inactive)

**Q.** With `CCCCCCCCCCN=C(N)N=C(N)N` as the molecule, how does the growth read?
**A.** 43.5% (inactive)

**Q.** `C[C@H]1[C@H](C)CC[C@]2(CO)CC[C@]3(C)C(=CC[C@@H]4[C@@]5(C)Cc6c([nH]c7ccccc67)C(C)(C)[C@@H]5CC[C@]43C)[C@H]12` was tested. Which growth did it give?
**A.** 77% (inactive)

**Q.** For `CN1C2CCC1CN(c1cnc(C(=O)Nc3cc(F)cc4cccnc34)cn1)C2`, which growth is on record?
**A.** 54.4% (inactive)

**Q.** `COc1ccc(/C=N/C2=C(C#N)C(c3ccccc3[N+](=O)[O-])c3ccc4ccccc4c3O2)cc1` (stereo not given) was tested. Which growth did it give?
**A.** 95.1% (inactive)

**Q.** For `Cc1cn(-c2cc(C(=O)Nc3cccc(C#Cc4cccc5[nH]nc(N)c45)c3)cc(C(F)(F)F)c2)cn1`, which growth is on record?
**A.** 48.8% (inactive)

**Q.** How did the growth turn out when `CCN(CC)CCCC(Nc1c2ccc(Cl)cc2nc2ccc(OC)cc12)c1ccc(Cl)cc1` (stereo not given) was run?
**A.** -37.7% (active)

**Q.** Which growth does the source give for `CN(C)c1ccc(-c2c(C#N)c(N)n3nc(N)c(C#N)c3c2C#N)cc1` here?
**A.** 83.7% (inactive)

**Q.** How did the growth turn out when `Fc1ccc(C2CC(c3cccc(Nc4ccncc4)c3)=NN2c2cc(Cl)cc(Cl)c2)cc1` (stereo not given) was run?
**A.** -18.3% (active)

**Q.** With `CC(=O)N1c2ccccc2NC2=C(C(=O)N(C)C2(C)C)C1C` (stereo not given) as the molecule, how does the growth read?
**A.** 65.8% (inactive)

**Q.** `Cc1nc2sc(C(=O)Nc3ccccc3)c(N)c2cc1C(=O)c1ccc(C(F)(F)F)cc1` was tested. Which growth did it give?
**A.** 101% (inactive)

**Q.** `CC(=O)OCC(=O)[C@@]1(O)CC[C@H]2[C@@H]3CC(=C(Br)Br)C4=CC(=O)CC[C@]4(C)[C@H]3C(=O)C[C@@]21C` was tested. Which growth did it give?
**A.** 92.9% (inactive)

**Q.** Which growth does the source give for `Cn1c(COC(=O)NCCn2ccnc2)nc2c(N3CCOCC3)nc(-c3ccccc3)nc21` here?
**A.** -12.9% (active)

**Q.** Which growth does the source give for `O=C(CN1CCOCC1)Nc1ccc2ncnc(Nc3ccc(OCc4cccc(F)c4)c(Cl)c3)c2c1` here?
**A.** 63.1% (inactive)

**Q.** `Cc1ccc2nc3c(cc2c1)CSc1nnc(-c2ccc[nH]c2=S)n1N3` was tested. Which growth did it give?
**A.** 100% (inactive)

**Q.** Which growth does the source give for `Cc1ccc(O)c(C(=O)O)c1` here?
**A.** 112% (inactive)

**Q.** `COc1ccc(Cc2nc3cc(OC)c(OC)cc3c(=O)[nH]2)cc1` was tested. Which growth did it give?
**A.** 73.5% (inactive)

**Q.** Which growth does the source give for `COc1cc(COC(=O)CCCCC[P+](c2ccccc2)(c2ccccc2)c2ccccc2)c(OC)c2c1OCO2` here?
**A.** 64.4% (inactive)

**Q.** How did the growth turn out when `O=C1NC(=S)NC(=O)C1=Cc1cccc(C=C2C(=O)NC(=S)NC2=O)c1` was run?
**A.** 104% (inactive)

**Q.** Which growth does the source give for `CS(=O)(=O)Nc1cc(-c2ccc3ncnc(Nc4ccc5[nH]ncc5c4)c3c2)cnc1Cl` here?
**A.** 86% (inactive)

**Q.** Which growth does the source give for `N/C(=N\N=C\c1cc2ccccc2s1)N/N=C/c1cc2ccccc2s1` here?
**A.** 107% (inactive)

**Q.** For `S=c1[nH]cccc1-c1nnc2n1Nc1nc3ccc(Cl)cc3cc1CS2`, which growth is on record?
**A.** 102% (inactive)

**Q.** For `CCC1(CC)NC(=O)c2c(c3ccc(Cl)c(Cl)c3n2C)C1C#N` (stereo not given), which growth is on record?
**A.** 93.6% (inactive)

**Q.** With `CN1C(=O)N(C)[C@H]2NC(NN)=N[C@H]21` as the molecule, how does the growth read?
**A.** 103% (inactive)

— PubChem BioAssay (NCI)
